In PubChem BioAssay AID1159580 (chemical genetic matrix, 2015):
About 2,000 (36%) of roughly 5,500 compounds were called active. About 18% were inconclusive and are not listed. No stated cut-off is given here; in the data, active means normalized growth mostly below about 0.91 (no sharp cut-off); inconclusive means no clear call, values can overlap the other calls; inactive means mostly above about 0.92. Some of the results follow.

Assay: chemical genetic growth profiling, strain panel (AID 1159580);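 further: tested at 20 µM; growth read once vehicle control cultures reached saturation at 30 °C; 1 = growth at the plate median or of vehicle wells; lower values mean less growth of the strain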
Conditions: growth OD
[1] = S. cerevisiae deletion strains, locus YDR150W, strain NUM1, hits give low values
[2] = S. cerevisiae deletion strains, locus YNL322C, strain KRE1, hits give low values
[3] = S. cerevisiae deletion strains, locus YPL241C, strain CIN2, hits give low values

Measured: normalized growth

O=C(O)/C=C1\CCCc2ccccc2C1O (stereo unspecified)
inactive: S. cerevisiae deletion strains, locus YAL013W, strain DEP1, hits give low values 1.01 | S. cerevisiae deletion strains, locus YBR021W, strain FUR4, hits give low values 1.01 | S. cerevisiae deletion strains, locus YBR229C, strain ROT2, hits give low values 0.965 | S. cerevisiae deletion strains, locus YCL029C, strain bik1, hits give low values 0.982 | S. cerevisiae deletion strains, locus YDL035C, strain GPR1, hits give low values 0.993 | S. cerevisiae deletion strains, locus YDL074C, strain BRE1, hits give low values 0.96 | S. cerevisiae deletion strains, locus YDL101C, strain DUN1, hits give low values 0.988 | S. cerevisiae deletion strains, locus YDL134C, strain PPH21, hits give low values 0.992 | S. cerevisiae deletion strains, locus YDL185W, strain tfp1, hits give low values 0.945 | S. cerevisiae deletion strains, locus YDL192W, strain arf1, hits give low values 0.977 | S. cerevisiae deletion strains, locus YDR101C, strain arx1, hits give low values 0.993 | [1] 0.991 | S. cerevisiae deletion strains, locus YDR162C, strain NBP2, hits give low values 0.987 | S. cerevisiae deletion strains, locus YDR318W, strain mcm21, hits give low values 0.985 | S. cerevisiae deletion strains, locus YDR388W, hits give low values 0.989 | S. cerevisiae deletion strains, locus YDR502C, strain sam2, hits give low values 0.976 | S. cerevisiae deletion strains, locus YEL061C, strain CIN8, hits give low values 0.995 | S. cerevisiae deletion strains, locus YER110C, hits give low values 0.982 | S. cerevisiae deletion strains, locus YER155C, strain BEM2, hits give low values 1.01 | S. cerevisiae deletion strains, locus YER167W, strain BCK2, hits give low values 0.998 | S. cerevisiae deletion strains, locus YGL078C, strain dbp3, hits give low values 0.992 | S. cerevisiae deletion strains, locus YGL086W, strain mad1, hits give low values 0.991 | S. cerevisiae deletion strains, locus YGL248W, strain PDE1, hits give low values 0.979 | S. cerevisiae deletion strains, locus YGR078C, strain PAC10, hits give low values 1 | S. cerevisiae deletion strains, locus YGR135W, strain pre9, hits give low values 0.98 | S. cerevisiae deletion strains, locus YGR229C, strain SMI1, hits give low values 0.997 | S. cerevisiae deletion strains, locus YGR252W, strain gcn5, hits give low values 0.962 | S. cerevisiae deletion strains, locus YHR030C, strain SLT2, hits give low values 1.01 | S. cerevisiae deletion strains, locus YHR079C, strain IRE1 (second series), hits give low values 0.992 | S. cerevisiae deletion strains, locus YHR094C, strain hxt1, hits give low values 0.984 | S. cerevisiae deletion strains, locus YHR129C, strain ARP1, hits give low values 0.992 | S. cerevisiae deletion strains, locus YHR200W, strain rpn10, hits give low values 0.989 | S. cerevisiae deletion strains, locus YIL066C, strain RNR3, hits give low values 0.996 | S. cerevisiae deletion strains, locus YIL073C, strain SPO22, hits give low values 0.974 | S. cerevisiae deletion strains, locus YIL125W, strain kgd1, hits give low values 0.975 | S. cerevisiae deletion strains, locus YIR030C, strain dcg1, hits give low values 0.988 | S. cerevisiae deletion strains, locus YJL095W, strain BCK1, hits give low values 1.01 | S. cerevisiae deletion strains, locus YJL134W, strain LCB3, hits give low values 0.986 | S. cerevisiae deletion strains, locus YJL168C, strain set2, hits give low values 0.986 | S. cerevisiae deletion strains, locus YJL187C, strain SWE1 (second series), hits give low values 0.99 | S. cerevisiae deletion strains, locus YJR043C, strain POL32, hits give low values 0.998 | S. cerevisiae deletion strains, locus YJR075W, strain HOC1, hits give low values 0.985 | S. cerevisiae deletion strains, locus YKL009W, strain mrt4, hits give low values 0.955 | S. cerevisiae deletion strains, locus YKL068W, hits give low values 0.981 | S. cerevisiae deletion strains, locus YKL085W, strain MDH1 (second series), hits give low values 0.98 | S. cerevisiae deletion strains, locus YKL085W, strain MDH1, hits give low values 0.98 | S. cerevisiae deletion strains, locus YKL190W, strain CNB1, hits give low values 0.996 | S. cerevisiae deletion strains, locus YKR001C, strain vps1, hits give low values 0.978 | S. cerevisiae deletion strains, locus YLR039C, strain RIC1, hits give low values 0.944 | S. cerevisiae deletion strains, locus YLR058C, strain SHM2, hits give low values 0.988 | S. cerevisiae deletion strains, locus YLR102C, strain apc9, hits give low values 0.977 | S. cerevisiae deletion strains, locus YLR262C, strain YPT6, hits give low values 0.937 | S. cerevisiae deletion strains, locus YLR268W, strain sec22, hits give low values 0.984 | S. cerevisiae deletion strains, locus YLR330W, strain CHS5, hits give low values 0.998 | S. cerevisiae deletion strains, locus YLR342W, strain FKS1 (second series), hits give low values 0.983 | S. cerevisiae deletion strains, locus YLR371W, strain rom2, hits give low values 0.975 | S. cerevisiae deletion strains, locus YLR418C, strain cdc73, hits give low values 0.989 | S. cerevisiae deletion strains, locus YML016C, strain PPZ1, hits give low values 0.964 | S. cerevisiae deletion strains, locus YML032C, strain rad52, hits give low values 0.982 | S. cerevisiae deletion strains, locus YML124C, strain tub3, hits give low values 0.992 | S. cerevisiae deletion strains, locus YMR078C, strain ctf18, hits give low values 0.977 | S. cerevisiae deletion strains, locus YMR223W, strain ubp8, hits give low values 0.991 | S. cerevisiae deletion strains, locus YMR263W, strain SAP30, hits give low values 0.952 | S. cerevisiae deletion strains, locus YMR307W, strain GAS1, hits give low values 0.991 | S. cerevisiae deletion strains, locus YNL067W, strain RPL9B, hits give low values 0.998 | S. cerevisiae deletion strains, locus YNL128W, strain TEP1, hits give low values 0.976 | S. cerevisiae deletion strains, locus YNL153C, strain GIM3, hits give low values 0.998 | S. cerevisiae deletion strains, locus YNL233W, strain BNI4, hits give low values 1.01 | S. cerevisiae deletion strains, locus YNL250W, strain rad50, hits give low values 0.979 | S. cerevisiae deletion strains, locus YNL271C, strain bni1, hits give low values 0.987 | S. cerevisiae deletion strains, locus YNL298W, strain CLA4, hits give low values 0.964 | S. cerevisiae deletion strains, locus YNL307C, strain MCK1, hits give low values 0.986 | [2] 0.986 | S. cerevisiae deletion strains, locus YNR052C, strain pop2, hits give low values 0.989 | S. cerevisiae deletion strains, locus YOL006C, strain TOP1, hits give low values 0.983 | S. cerevisiae deletion strains, locus YOL012C, strain htz1 0.943 | S. cerevisiae deletion strains, locus YOL147C, strain pex11, hits give low values 0.991 | S. cerevisiae deletion strains, locus YOR061W, strain CKA2, hits give low values 0.974 | S. cerevisiae deletion strains, locus YOR069W, strain VPS5, hits give low values 1 | S. cerevisiae deletion strains, locus YOR136W, strain idh2, hits give low values 0.995 | S. cerevisiae deletion strains, locus YOR144C, strain elg1, hits give low values 0.991 | S. cerevisiae deletion strains, locus YOR184W, strain ser1, hits give low values 0.985 | S. cerevisiae deletion strains, locus YOR316C, strain cot1, hits give low values 0.975 | S. cerevisiae deletion strains, locus YPL055C, strain LGE1, hits give low values 0.971 | [3] 0.997 | S. cerevisiae deletion strains, locus YPR119W, strain clb2, hits give low values 0.995 | S. cerevisiae deletion strains, locus YPR141C, strain kar3, hits give low values 0.964 | S. cerevisiae deletion strains, locus YPR163C, strain tif3, hits give low values 0.99 | S. cerevisiae deletion strains, locus YPR167C, strain met16, hits give low values 0.987 | S. cerevisiae deletion strains, strain wtn01, hits give low values 0.98 | S. cerevisiae strains, strain wild type, hits give low values 0.991

Nc1ncnc2c1nc(Sc1ccc(Cl)cc1)n2C1OC2COP(=O)(O)O[C@@H]2[C@@H]1O (stereo partly specified)
inactive: S. cerevisiae deletion strains, locus YAL040C, strain CLN3, hits give low values 0.98 | [1] 0.999 | S. cerevisiae deletion strains, locus YDR363W, strain ESC2, hits give low values 1.01 | S. cerevisiae deletion strains, locus YER002W, strain NOP16, hits give low values 0.984 | S. cerevisiae deletion strains, locus YNL175C, strain NOP13, hits give low values 1.01 | S. cerevisiae deletion strains, locus YNL197C, strain WHI3, hits give low values 1.02 | S. cerevisiae deletion strains, locus YNL224C, strain SQS1, hits give low values 0.995 | [2] 0.996 | S. cerevisiae deletion strains, locus YOR083W, strain WHI5 (second series), hits give low values 1.02 | [3] 1
